From PubChem BioAssay AID488847 (NMMLSC, 2010)
The whole screen tested about 330,000 compounds, of which about 1,900 (0.58%) were called active. For the sample, actives were picked, then their nearest neighbours and some compounds at random. A number with no mark means an inactive call.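 The calls were made as follows: active = inhibition of aptamer binding above 40%, roughly 3 SD of noise, on plates passing a quality check; inactive = the rest.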

Each compound was assayed against Beta-adrenergic receptor kinase 1 (Homo sapiens) (UniProt P25098) (assay: compounds blocking aptamer binding on GRK2 – biochemical, human GRK2, bead flow cytometry, HTS, primary screen (AID 488847;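 also: median bead fluorescence of bound FAM aptamer so fluorescent compounds give negative values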)). Conditions: FAM-aptamer displacement from GRK2, at 10 µM, hits give high values.
Sequence of Beta-adrenergic receptor kinase 1 (Homo sapiens) (P25098 whole entry, looked up): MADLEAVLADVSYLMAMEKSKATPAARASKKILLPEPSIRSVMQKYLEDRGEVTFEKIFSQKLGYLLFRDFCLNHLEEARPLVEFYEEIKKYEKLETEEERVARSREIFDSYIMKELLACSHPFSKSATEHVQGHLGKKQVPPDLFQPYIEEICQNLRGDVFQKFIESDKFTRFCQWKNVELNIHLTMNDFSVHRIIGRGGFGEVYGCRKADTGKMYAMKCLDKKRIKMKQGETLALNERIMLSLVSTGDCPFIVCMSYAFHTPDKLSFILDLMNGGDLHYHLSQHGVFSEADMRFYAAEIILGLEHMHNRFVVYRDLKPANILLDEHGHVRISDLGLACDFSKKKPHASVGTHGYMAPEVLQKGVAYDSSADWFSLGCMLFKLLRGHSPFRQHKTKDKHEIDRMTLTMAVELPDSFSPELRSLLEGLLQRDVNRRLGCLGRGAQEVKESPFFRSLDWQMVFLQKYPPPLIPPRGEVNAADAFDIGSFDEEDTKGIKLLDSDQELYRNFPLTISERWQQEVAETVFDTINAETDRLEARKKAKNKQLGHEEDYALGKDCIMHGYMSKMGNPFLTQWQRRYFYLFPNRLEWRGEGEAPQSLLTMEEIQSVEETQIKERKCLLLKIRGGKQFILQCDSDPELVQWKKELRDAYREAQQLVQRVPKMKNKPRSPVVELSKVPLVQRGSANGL

**Q.** For `Cc1c(C(=O)O)cccc1-n1c(C)cc(/C=C2\C(=O)NC(=O)N(c3ccc4c(c3)OCO4)C2=O)c1C`, which inhibition of aptamer binding is on record?
**A.** 75% (active)

**Q.** How did the inhibition of aptamer binding turn out when `O=C1NC(=O)N(Cc2ccco2)C(=O)/C1=C\c1cccn1CCOc1ccccc1` was run?
**A.** 5%

**Q.** `O=C1NC(=O)C(C/C=C/c2ccccc2)C(=O)N1` was tested. Which inhibition of aptamer binding did it give?
**A.** 1%

**Q.** How did the inhibition of aptamer binding turn out when `CC[N+]1(C)CCCC(OC(=O)C(O)(c2ccccc2)c2ccccc2)C1` (stereo not given) was run?
**A.** 0%

**Q.** With `COc1ccc(Br)cc1CNCCc1cccc(Cl)c1` as the compound, how does the inhibition of aptamer binding read?
**A.** 0%

**Q.** `CN(C)CC1CCCCC1OC(=O)c1ccc(Cl)c(Cl)c1` (stereo not given) was tested. Which inhibition of aptamer binding did it give?
**A.** 0%

**Q.** How did the inhibition of aptamer binding turn out when `COc1ccc(N2C(=O)/C(=C/c3ccco3)C(=O)NC2=S)cc1` was run?
**A.** 96% (active)

**Q.** With `Cc1ccc(-n2c(C)cc(/C=C3\C(=O)NC(=O)N(C)C3=O)c2C)cc1C` as the compound, how does the inhibition of aptamer binding read?
**A.** 3%

**Q.** How did the inhibition of aptamer binding turn out when `Cc1cc(C=C2C(=O)NC(=O)NC2=O)c(C)n1-c1ccncc1` was run?
**A.** 2%

**Q.** Which inhibition of aptamer binding does the source give for `O=C1NC(=O)N(Cc2ccco2)C(=O)/C1=C\c1ccc(-c2ccc(F)cc2)o1` here?
**A.** 15%
